Assay results reported in PubChem BioAssay.
Where “and” joins values, the source holds several entries; their conditions need not be identical. Identical values can stand only once. For part of these data: Results with a measured potency or affinity are listed apart. Some structures have more than one record in an assay (separate samples or runs), and their calls can disagree. Calls of active or inactive are those of the source. Unless noted, how the calls were made is not given here.

Assays:
[1] = antimalarial activity against Dd2 strain (AID 2302;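 active means growth inhibition above 50% at the single 2 µM test dose, taken to imply half-maximal potency below 2 µM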;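 further: 0% = DMSO untreated growth and 100% = chloroquine plus artemisinin killed control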); details: P. falciparum Dd2 in RBCs, LDH growth readout, 72 h; at 2 µM; stronger effect = higher value
[2] = HepG2 cytotoxicity, primary screen, cytotoxicity control for P. falciparum antimalarial project, cell-based, ATP luminescence (AID 2303;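 active means inhibition above 50%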;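 further: 0% = DMSO wells and 100% = digitonin-killed cells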); details: HepG2 viability, 24-48 h, at 10 µM, stronger effect = higher value
[3] = biological target: L-lactate dehydrogenase (Plasmodium falciparum (isolate CDC / Honduras)) (UniProt Q27743); test: PfLDH activity inhibition – cell lysate, 3D7 strain, counter-screen for P. falciparum growth inhibition project (AID 2304);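 further: 0% = vehicle and 100% = reference inhibitor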; details: P. falciparum 3D7 crude extract, LDH APAD/NBT absorbance; at 2 µM; stronger effect = higher value
L-lactate dehydrogenase (Plasmodium falciparum (isolate CDC / Honduras)), sequence (Q27743 whole entry, looked up): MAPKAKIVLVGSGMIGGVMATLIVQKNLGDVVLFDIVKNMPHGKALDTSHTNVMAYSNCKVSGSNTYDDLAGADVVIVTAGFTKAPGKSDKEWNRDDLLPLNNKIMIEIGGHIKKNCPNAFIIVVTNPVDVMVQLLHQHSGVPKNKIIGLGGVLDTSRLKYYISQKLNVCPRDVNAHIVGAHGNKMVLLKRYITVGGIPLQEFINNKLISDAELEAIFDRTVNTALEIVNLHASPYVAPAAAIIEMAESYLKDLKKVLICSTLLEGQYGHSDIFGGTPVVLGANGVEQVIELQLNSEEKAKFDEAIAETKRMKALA

[4] = inhibition of 3D7 malaria parasite growth – strain 3D7 (AID 2306);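 further: 0% = DMSO wells and 100% = chloroquine plus artemisinin control wells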; details: P. falciparum 3D7 erythrocytic growth, LDH absorbance, 72 h; at 2 µM; stronger effect = higher value
[5] = biological target: Calcium-dependent protein kinase 1 (Plasmodium falciparum (isolate 3D7)) (UniProt P62344); test: PfCDPK1 kinase inhibitors, biochemical, TCAMS library (AID 1159585; cut-off not given, nearly all actives have IC50 up to about 0.98 µM;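 further: inhibitors leave more ATP so luminescence rises with inhibition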); details: recombinant PfCDPK1, Kinase-Glo ATP depletion luminescence
Calcium-dependent protein kinase 1 (Plasmodium falciparum (isolate 3D7)), sequence (P62344 whole entry, looked up): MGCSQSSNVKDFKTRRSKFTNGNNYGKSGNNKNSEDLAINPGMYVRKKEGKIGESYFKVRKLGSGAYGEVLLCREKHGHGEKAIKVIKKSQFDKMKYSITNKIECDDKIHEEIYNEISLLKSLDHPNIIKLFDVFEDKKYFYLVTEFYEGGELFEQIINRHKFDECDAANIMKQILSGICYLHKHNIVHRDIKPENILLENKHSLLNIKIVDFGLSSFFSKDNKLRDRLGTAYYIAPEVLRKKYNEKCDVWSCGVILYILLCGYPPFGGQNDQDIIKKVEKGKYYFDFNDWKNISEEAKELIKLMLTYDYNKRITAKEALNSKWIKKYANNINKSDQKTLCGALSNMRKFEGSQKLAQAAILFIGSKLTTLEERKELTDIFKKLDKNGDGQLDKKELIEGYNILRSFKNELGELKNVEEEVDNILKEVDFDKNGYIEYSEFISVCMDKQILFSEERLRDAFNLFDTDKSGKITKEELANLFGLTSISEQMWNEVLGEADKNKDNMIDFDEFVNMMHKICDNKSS

[6] = biological target: Plasmodium falciparum protein kinase 6 (PK6, PF3D7_1337100) (UniProt Q8IDW1); test: PfPK6 kinase inhibitors, biochemical, TCAMS library (AID 1159586); details: recombinant PfPK6, Kinase-Glo ATP depletion luminescence
Plasmodium falciparum protein kinase 6 (PK6, PF3D7_1337100), sequence (Q8IDW1 1-305): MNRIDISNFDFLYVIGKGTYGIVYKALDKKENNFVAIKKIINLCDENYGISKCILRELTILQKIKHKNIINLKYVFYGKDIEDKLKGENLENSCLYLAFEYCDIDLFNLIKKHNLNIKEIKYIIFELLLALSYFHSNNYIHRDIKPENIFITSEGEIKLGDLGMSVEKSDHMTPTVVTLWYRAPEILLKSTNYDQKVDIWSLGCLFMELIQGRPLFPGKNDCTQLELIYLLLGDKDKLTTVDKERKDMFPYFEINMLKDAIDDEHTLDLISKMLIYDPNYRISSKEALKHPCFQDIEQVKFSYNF

[7] = biological target: Protein kinase 7 (PK7), Plasmodium falciparum 3D7 (PF3D7_0213400) (UniProt Q7YTF7); test: inhibition of Plasmodium PK7 catalytic activity – biochemical, TCAMS antimalarial set, Kinase-Glo luminescence (AID 1159587); details: recombinant PfPK7, Kinase-Glo ATP depletion luminescence
Protein kinase 7 (PK7), Plasmodium falciparum 3D7 (PF3D7_0213400), sequence (Q7YTF7 1-343): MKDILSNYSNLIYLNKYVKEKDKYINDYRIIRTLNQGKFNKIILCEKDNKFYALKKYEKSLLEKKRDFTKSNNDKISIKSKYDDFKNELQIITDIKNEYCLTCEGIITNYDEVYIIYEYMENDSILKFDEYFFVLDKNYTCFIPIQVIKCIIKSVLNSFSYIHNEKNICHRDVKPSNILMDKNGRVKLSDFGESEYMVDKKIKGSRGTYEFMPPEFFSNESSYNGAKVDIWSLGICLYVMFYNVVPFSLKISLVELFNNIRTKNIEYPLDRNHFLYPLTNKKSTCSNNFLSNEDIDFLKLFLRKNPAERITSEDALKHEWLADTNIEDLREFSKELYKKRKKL

[8] = biological target: Calcium-dependent protein kinase 4 (Plasmodium falciparum (isolate 3D7)) (UniProt Q8IBS5); test: PfCDPK4 kinase inhibitors, biochemical, TCAMS library (AID 1159588; cut-off not given, nearly all actives have IC50 up to about 0.91 µM); details: recombinant PfCDPK4, Kinase-Glo ATP depletion luminescence
Calcium-dependent protein kinase 4 (Plasmodium falciparum (isolate 3D7)), sequence (Q8IBS5 whole entry, looked up): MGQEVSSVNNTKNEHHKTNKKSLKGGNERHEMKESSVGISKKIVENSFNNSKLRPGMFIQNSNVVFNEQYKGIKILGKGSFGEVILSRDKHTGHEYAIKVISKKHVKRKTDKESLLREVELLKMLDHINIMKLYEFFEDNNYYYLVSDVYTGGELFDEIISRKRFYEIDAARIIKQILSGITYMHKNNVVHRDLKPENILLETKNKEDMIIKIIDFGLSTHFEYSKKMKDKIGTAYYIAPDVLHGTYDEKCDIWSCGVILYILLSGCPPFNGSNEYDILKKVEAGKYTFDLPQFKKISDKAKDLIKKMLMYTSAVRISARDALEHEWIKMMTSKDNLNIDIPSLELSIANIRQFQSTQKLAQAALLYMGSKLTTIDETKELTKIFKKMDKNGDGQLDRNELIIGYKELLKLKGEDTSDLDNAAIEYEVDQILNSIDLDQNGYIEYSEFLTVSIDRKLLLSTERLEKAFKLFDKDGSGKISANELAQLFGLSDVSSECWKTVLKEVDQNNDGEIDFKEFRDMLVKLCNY

Compound | growth inhibition [1] | inhibition [2] | inhibition [3] | growth inhibition [4] | outcome [5] | outcome [6] | outcome [7] | outcome [8]
CC(=O)N(Cc1ccccc1-c1cccc(CNCc2ccc3c(c2)OCO3)c1)C1CCN(Cc2ccccc2)CC1 | 44% (inactive) | 17% (inactive) | -3% (inactive) | 85% (active) | inactive | inactive | inactive | inactive
COc1ccc(-c2ccccc2)cc1NC(=S)NC1CCC(CN2CCC(c3c[nH]c4ccccc34)CC2)CC1 (centres undefined) | 98% (active) and 95% (active) | 51% (active) and 27% (inactive) | -7% (inactive) and -5% (inactive) | 102% (active) and 100% (active) | inactive | inactive | inactive | inactive
CC[C@H]1CN2CC[C@H]1C[C@@H]2[C@H](O)c1ccnc2ccc(O)cc12 | -4% (inactive) | -3% (inactive) | -2% (inactive) | 94% (active) | inactive | inactive | inactive | inactive
CC[C@H]1CN2CC[C@H]1C[C@H]2[C@H](O)c1ccnc2ccc(C#N)cc12 | 55% (active) | 0% (inactive) | 5% (inactive) | 100% (active) | inactive | inactive | inactive | inactive
O=C(/C=C/c1ccc(Cl)c(Cl)c1)Nc1cccc(CN2CCC(c3c[nH]c4ccc(O)cc34)CC2)c1 | 90% (active) | 11% (inactive) | 0% (inactive) | 101% (active) | inactive | inactive | inactive | inactive
CC(=O)Nc1ccc(CN2CCC(N(C)c3ccc(NC(=O)c4cccc(C)c4)cc3)CC2)cc1 | 50% (active) | -7% (inactive) | -4% (inactive) | 91% (active) | inactive | inactive | inactive | inactive
O=C(/C=C/c1ccc(Cl)c(Cl)c1)NC1CCC(CN2CCC(c3c[nH]c4ccccc34)CC2)CC1 (centres undefined) | 85% (active) | 27% (inactive) | 5% (inactive) | 101% (active) | inactive | inactive | inactive | inactive
C#CCN1CCC2=C(C1)c1c(O)cc(C(C)CCCc3ccc(F)cc3)cc1OC2(C)C (centres undefined) | 90% (active) | 1% (inactive) | 5% (inactive) | 98% (active) | inactive | inactive | inactive | inactive
CN1CC=C(c2c[nH]c3ccc(Oc4ccccc4)cc23)CC1 | 98% (active) | 40% (inactive) | -7% (inactive) | 98% (active) | inactive | inactive | inactive | inactive
COc1coc(C(=O)NC2CCN(CC3(c4ccc(Cl)cc4)CCC3)CC2)c1OC | 96% (active) | 2% (inactive) | -3% (inactive) | 96% (active) | inactive | inactive | inactive | inactive
O=C(C=Cc1cc([N+](=O)[O-])ccc1Cl)NC1CCC(CN2CCC(c3c[nH]c4ccccc34)CC2)CC1 (centres undefined) | 94% (active) | 21% (inactive) | 1% (inactive) | 102% (active) | inactive | inactive | inactive | inactive
Oc1ccc(CN2CCN(CCOC(c3ccc(F)cc3)c3ccc(F)cc3)CC2)cc1Cl | 87% (active) | 19% (inactive) | -4% (inactive) | 96% (active) | inactive | inactive | inactive | inactive
COc1cccc(C(=O)[C@H]2C[C@@H]2CN2CC=C(c3c[nH]c4cccc(Br)c34)CC2)c1 | 85% (active) | 22% (inactive) | -3% (inactive) | 96% (active) | inactive | inactive | inactive | inactive
CSc1nccc(-c2ccc(S(=O)(=O)NC3CCC(CN4CCC(c5c[nH]c6ccccc56)CC4)CC3)s2)n1 (centres undefined) | 67% (active) and 33% (inactive) | 36% (inactive) and 61% (active) | -1% (inactive) and 4% (inactive) | 101% (active) | inactive | inactive | inactive | inactive
Cc1[nH]c2ccccc2c1C1=CCN(CCCCC2(C)C(=O)Nc3cccc(F)c32)CC1 (centres undefined) | 90% (active) | 9% (inactive) | -4% (inactive) | 95% (active) | inactive | inactive | inactive | inactive
COc1ccc(F)cc1-c1csc(N(c2ccc(F)cc2)C2CCNCC2)n1 | -3% (inactive) | 15% (inactive) | -1% (inactive) | 94% (active) | inactive | inactive | inactive | inactive
CC[C@H]1CN2CC[C@@H]1C[C@H]2[C@H](O)c1cc(N2CCC(N3CCCCC3)CC2)nc2ccc(OC)cc12 | 77% (active) | 0% (inactive) | 3% (inactive) | 99% (active) | inactive | inactive | inactive | inactive
c1ccc2c(NCCCCCCCCCNc3c4ccccc4nc4ccccc34)c3ccccc3nc2c1 | 95% (active) | 99% (active) | -6% (inactive) | 100% (active) | inactive | inactive | inactive | inactive
